# What was measured:
# Experiment in all cases: thermal shift delta Tm vs DMSO control; higher = stronger stabilization (binding)
# Details in all cases: 12.5 µM; protein concentration 2 µM
# LOC_OS02G45750-cb003 = test system: LOC_OS02G45750-cb003
# In short: (§1)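 Heating from 25°C to 95°C at 0.05°C/s, fluorescence was recorded for 19.5 μl wells of 2 μM E. coli-expressed, purified rice kinase domain in 100 mM potassium phosphate pH 7.5, 150 mM NaCl, 10% glycerol and 5 × SYPRO Orange with compound in DMSO. Boltzmann fits gave melting temperatures for this differential scanning fluorimetry assay. The shift reported is the mean of three replicates against the DMSO-only protein.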
# LOC_OS02G54510-cb004 = test system: LOC_OS02G54510-cb004
# In short: as §1
# LOC_OS03G04050-cb001 = test system: LOC_OS03G04050-cb001
# In short: as §1
# LOC_OS03G12390-cb001 = test system: LOC_OS03G12390-cb001
# In short: as §1
# LOC_OS03G27990-cb004 = test system: LOC_OS03G27990-cb004
# In short: as §1
# LOC_OS03G50450-cb001 = test system: LOC_OS03G50450-cb001
# In short: as §1
# LOC_OS03G50810-cb003 = test system: LOC_OS03G50810-cb003
# In short: as §1
# LOC_OS04G35114-cb001 = test system: LOC_OS04G35114-cb001
# In short: as §1
# LOC_OS04G38480-cb003 = test system: T1, LOC_OS04G38480-cb003
# T1 sequence (whole entry): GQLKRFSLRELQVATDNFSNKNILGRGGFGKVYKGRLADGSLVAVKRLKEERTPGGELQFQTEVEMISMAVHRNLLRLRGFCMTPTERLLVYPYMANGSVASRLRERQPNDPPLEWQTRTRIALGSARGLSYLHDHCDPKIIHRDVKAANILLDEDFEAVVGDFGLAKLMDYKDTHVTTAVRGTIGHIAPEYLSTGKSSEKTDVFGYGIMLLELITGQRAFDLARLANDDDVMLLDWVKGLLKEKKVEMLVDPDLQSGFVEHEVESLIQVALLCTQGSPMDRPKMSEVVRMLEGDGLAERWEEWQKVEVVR
# In short: as §1
# LOC_OS04G41100-cb001 = test system: T2, LOC_OS04G41100-cb001
# T2 sequence (whole entry): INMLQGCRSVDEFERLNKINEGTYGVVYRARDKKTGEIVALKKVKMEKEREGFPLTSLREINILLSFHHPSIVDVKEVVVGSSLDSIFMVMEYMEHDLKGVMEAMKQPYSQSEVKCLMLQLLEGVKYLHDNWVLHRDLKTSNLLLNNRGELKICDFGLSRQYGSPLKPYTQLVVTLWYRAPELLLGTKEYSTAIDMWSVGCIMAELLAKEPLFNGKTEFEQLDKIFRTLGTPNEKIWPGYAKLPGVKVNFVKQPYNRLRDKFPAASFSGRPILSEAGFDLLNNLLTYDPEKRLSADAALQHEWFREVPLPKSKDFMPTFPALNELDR
# In short: as §1
# 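Further: purified Escherichia coli-expressed rice kinase domain construct.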
SMILES,thermal shift delta Tm (LOC_OS02G45750-cb003),thermal shift delta Tm (LOC_OS02G54510-cb004),thermal shift delta Tm (LOC_OS03G04050-cb001),thermal shift delta Tm (LOC_OS03G12390-cb001),thermal shift delta Tm (LOC_OS03G27990-cb004),thermal shift delta Tm (LOC_OS03G50450-cb001),thermal shift delta Tm (LOC_OS03G50810-cb003),thermal shift delta Tm (LOC_OS04G35114-cb001),thermal shift delta Tm (LOC_OS04G38480-cb003),thermal shift delta Tm (LOC_OS04G41100-cb001)
COc1cc(N2CCC(N)CC2)ccc1Nc1ncc(Cl)c(-c2c[nH]c3ccccc23)n1,2.46 °C,1.23 °C,0.85 °C,14.1 °C,5.3 °C,8.66 °C,6.42 °C,3.73 °C,4.68 °C,1.54 °C
COC(=O)N[C@@H](C)CNc1nccc(-c2cn(C(C)C)nc2-c2cc(Cl)cc(NS(C)(=O)=O)c2F)n1 [Encorafenib (LGX818)],0.44 °C,-0.06 °C,0.22 °C,-0.2 °C,0.34 °C,0.01 °C,0.12 °C,0.62 °C,0.49 °C,1.63 °C
COC(=O)Nc1ccc(-c2nc(N3CCOCC3)c3cnn(C4CCN(C(=O)OC)CC4)c3n2)cc1,0 °C,-0.07 °C,0.1 °C,0.08 °C,-0.05 °C,0.08 °C,0.17 °C,0.06 °C,0.81 °C,0.47 °C
CO[C@H]1C[C@@H]2CC[C@@H](C)[C@@](O)(O2)C(=O)C(=O)N2CCCC[C@H]2C(=O)O[C@H]([C@H](C)C[C@@H]2CC[C@H](n3cnnn3)[C@H](OC)C2)CC(=O)[C@H](C)/C=C(\C)[C@@H](O)[C@@H](OC)C(=O)[C@H](C)C[C@H](C)/C=C/C=C/C=C/1C [Zotarolimus(ABT-578)],1.04 °C,0.46 °C,0.79 °C,0.05 °C,0.77 °C,0.89 °C,0.33 °C,0.66 °C,2.27 °C,0.4 °C
Nc1ncnc2n[nH]c(Nc3ccc(F)cc3)c12,4.8 °C,0.26 °C,0.25 °C,2.15 °C,3.38 °C,0.1 °C,0.92 °C,5.47 °C,0.62 °C,0.32 °C
Nc1nc(N)c2nc(-c3cccc(O)c3)c(-c3cccc(O)c3)nc2n1,0.83 °C,0.31 °C,0.2 °C,0.79 °C,1.44 °C,0.33 °C,0.34 °C,0.99 °C,1.12 °C,0.63 °C
NC[C@@](O)(c1ccc(Cl)cc1)c1ccc(-c2cn[nH]c2)cc1,1.24 °C,0.3 °C,0.31 °C,0.49 °C,0.56 °C,0.8 °C,0.36 °C,1.05 °C,1.51 °C,0.81 °C
COc1cc(N2CCC(N3CCN(C)CC3)CC2)ccc1Nc1ncnc(Nc2ccccc2S(=O)(=O)C(C)C)n1,1.85 °C,0.1 °C,0.24 °C,1.69 °C,0.28 °C,0.36 °C,0.99 °C,0.74 °C,1.16 °C,0.34 °C
COc1cc2c(Oc3ccc4[nH]c(C)cc4c3F)ncnc2cc1OCCCN1CCCC1 [Cediranib (AZD2171)],1.17 °C,-0.01 °C,0.25 °C,1.5 °C,0.44 °C,-0.12 °C,2.04 °C,5.53 °C,0.23 °C,0.71 °C
O=C(O)c1ccc(Nc2ncc3c(n2)-c2ccc(Cl)cc2C(c2c(F)cccc2F)=NC3)cc1,0.27 °C,1.01 °C,0.54 °C,-0.49 °C,0.21 °C,0.06 °C,0.12 °C,0.54 °C,0.01 °C,0.55 °C
CCN(CC)CCNC(=O)c1c(C)[nH]c(/C=C2\C(=O)Nc3ccc(F)cc32)c1C [Sunitinib Malate],12.4 °C,0.41 °C,0.23 °C,7.66 °C,6.23 °C,2.74 °C,6.79 °C,10.1 °C,2.16 °C,0.97 °C
O=C(Nc1ccc(OC(F)(F)F)cc1)c1sccc1NCc1ccnc2ccccc12,0.52 °C,4.36 °C,0.44 °C,0.88 °C,0.45 °C,0.51 °C,0.48 °C,0.29 °C,0.95 °C,0.59 °C
CNS(=O)(=O)Nc1nccc(Cc2c(C)c3ccc(Oc4ncccn4)cc3oc2=O)c1F,0.52 °C,-0.03 °C,0.37 °C,0.7 °C,0.15 °C,0.4 °C,0.57 °C,-0.07 °C,0.35 °C,0.2 °C
Oc1cc(O)cc(/C=C/c2ccc(O)c(O)c2)c1 [Piceatannol],-0.87 °C,0.68 °C,0.78 °C,-0.65 °C,0.48 °C,0.23 °C,0.47 °C,0.4 °C,1.45 °C,0.8 °C
COc1cc2ccc(=O)oc2cc1O [Scopoletin],0.7 °C,0.13 °C,0.44 °C,0.02 °C,0.3 °C,0.69 °C,0.22 °C,0.41 °C,0.05 °C,0.47 °C
Cc1cccc(CC(=O)N2CCc3c2ccc(-c2cn(C)c4ncnc(N)c24)c3F)n1,1.87 °C,0.61 °C,0.63 °C,0.44 °C,0.12 °C,0.29 °C,0.3 °C,0.7 °C,3.73 °C,0.27 °C
C[C@@H]1CN(C(=O)c2ccc(NC(=O)c3cc(O[C@H](C)c4c(Cl)ccc(F)c4Cl)c(N)nn3)cc2)C[C@H](C)N1 [Ensartinib (X-396)],6.54 °C,3.48 °C,-0.25 °C,2.86 °C,0.07 °C,0.15 °C,5 °C,8.12 °C,5.86 °C,0.2 °C
Cc1cnc(NC(=O)Nc2cc(Br)c(C)cc2OC[C@@H]2CNCCO2)cn1,2.48 °C,0.18 °C,0.38 °C,0.98 °C,0.74 °C,0.51 °C,2.11 °C,1.71 °C,0.59 °C,0.37 °C
Cc1c(Cn2c(C)nc3c(C(=O)O)cc(N4CCOCC4)cc32)cccc1C(F)(F)F,0.34 °C,0.11 °C,0.14 °C,-0.17 °C,0.07 °C,0.48 °C,0.29 °C,0.99 °C,0.75 °C,0.4 °C
OC1CCC(Oc2cccc3cnc(Nc4ccc5nc[nH]c5c4)nc23)CC1 (stereo not given),17.1 °C,2.66 °C,0.39 °C,8.52 °C,5.39 °C,7.93 °C,7.28 °C,7.42 °C,4.8 °C,5.03 °C

# Source: the supplement of paper PMC9694430
